PINK1 modulator = changes PINK1 expression; PINK1 immunofluorescence, high-content cytometry, 24 h; Potency, µM (doses to about 76.6 µM), for inactives: top-dose activation (PINK1 increase), hits mostly activators; hit rate 0.2% among 410,000; AID 624263; active = well fitted activation curve with a large enough effect; inconclusive = small, poorly fitted or top-dose-only effect; cell line not stated here; also: % of control where 0% means no effect; nearly all actives have a fitted effect of over 65% in size
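PINK1 protein, normally rapidly degraded, was detected by immunofluorescence after 24 hour compound treatment of a stable cell line. Titration data (5 concentrations) came from laser-scanning cytometry, with CCCP-treated wells as controls.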
RORg inh = inhibitors of mouse ROR gamma transcriptional activity; P51450; Drosophila S2 Gal4-RORgamma UAS-luciferase reporter, 20 h; Potency, µM (top dose mostly 53.6 µM), for inactives: top-dose activity change, negative = inhibition, hits mostly inhibitors; hit rate 5.4% among 310,000; AID 2551; also: % is scaled to controls: 0 for no effect and ±100 for the full control effect; nearly all actives have a fitted effect of over 60% in size
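Stable Schneider cell line, Gal4 DNA-binding domain fused to ROR gamma, UAS-luciferase. Cmpd 1 hr RT → CuSO4 700 uM final → 20 hr RT → luciferase reagent 10 min → luminescence.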
ClpP mod = qHTS Assay for Activators of ClpP; ATP-dependent Clp protease proteolytic subunit (Bacillus subtilis (strain 168)), P80244; purified B. subtilis ClpP, FRET peptide cleavage, 20 min; Potency, µM (titrated, usually from 57.5 µM), for inactives: at the highest dose activity change, negative = active; hit rate 1.9% among 340,000; active = well fitted falling curve with a large enough effect; inconclusive = small, poorly fitted or top-dose-only effect; inactive = no such curve, though single readings can be large or run the other way; also: the source files actives as falling curves though it sought activators and does not explain the sign; nearly all actives have a fitted effect of over 65% in size
Target sequence (P80244 whole entry, looked up): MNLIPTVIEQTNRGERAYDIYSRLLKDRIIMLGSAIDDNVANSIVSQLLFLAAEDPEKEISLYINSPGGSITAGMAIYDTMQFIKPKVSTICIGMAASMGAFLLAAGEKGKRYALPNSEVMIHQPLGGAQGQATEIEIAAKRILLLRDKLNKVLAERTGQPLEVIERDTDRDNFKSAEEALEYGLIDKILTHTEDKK
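Purified B. subtilis ClpP, 10 microg/mL final in Tris/HCl pH8 with KCl, BSA, glycerol and Tween-20, cleaved an Abz/nitrotyrosine-quenched decapeptide. Fluorescence (ex 320, em 430) was read at 0 and 20 min at room temperature. Delta was normalized to 5.8 microM ADEP and DMSO/no-enzyme controls.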
Epigenetic reg = derepresses silenced GFP reporter in murine cells; Potency, µM (doses to about 53.9 µM), inactives show at the top dose GFP activation, usual class: activators; AID 1865; murine LDR cells, GFP reporter derepression, 30 h; hit rate 0.2% among 280,000; also: % of control where 0% means no effect; nearly all actives have a fitted effect of over 60% in size
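GFP-positive cell count by laser-scanning cytometry (objects 20–120 um) after 30 h, 37 C compound exposure of murine LDR cells; reporter is CMV-GFP integrated at a silenced locus, inducible by HDAC or DNMT inhibitors.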
Gal4-VP16 FLuc = Gal4-VP16 reporter inhibition counter-screen | Potency, µM (highest dose often 53.6 µM), without a hit: top-dose activity, negative = inhibition, most hits filed as inhibitors | Drosophila S2 Gal4-VP16 UAS-luciferase, luminescence, 20 h | hit rate 3.5% among 310,000;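 also: Gal4-VP16 expression switched on by copper sulfate through the metallothionein promoter; % is scaled to controls: 0 for no effect and ±100 for the full control effect; nearly all actives have a fitted effect of over 50% in size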
Sfp inh = blocks B. subtilis Sfp PPTase activity. Q9F4F7. Biochemical Sfp PPTase activity, qHTS. Potency, µM, without a hit: largest response in the series, negative = inhibition, usual class: inhibitors. hit rate 3.5% among 310,000. AID 1490;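 also: the enzyme is Sfp with the accession as filed and its product quenches rhodamine fluorescence; 0% = enzyme reaction without inhibitor and -100% = no enzyme wells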
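Fluorescence-quenching assay: 15 nM Sfp-PPTase preincubated 15 min at room temperature with compound, then 5 uM rhodamine-CoA and 12.5 uM BHQ-2-labelled YbbR peptide added. Fluorescence (ex 525/em 598 nm) read at start and after 30 min; difference gives rate.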
* hit, by the source's call; ? = inconclusive; . = not tested or not shown; [ ] = another dose, or the depositor's remark. Most compounds without a hit are left out; they make up all but 8.1% or so of the library. Unless noted, calls follow the shape of the dose curve; as a rule, active = well fitted curve in the direction sought with a large enough effect; inconclusive = small, poorly fitted or top-dose-only effect, or another doubt; inactive = no such curve, though single readings can be large; an effect the other way counts as inactive or inconclusive. Potency is read from the fitted curve at half-maximal effect.

SMILES | PINK1 modulator | RORg inh | ClpP mod | Epigenetic reg | Gal4-VP16 FLuc | Sfp inh
OC1CCC(NC(=S)Nc2ccc(SC(F)F)cc2)CC1 (stereo unspecified) | 1% | -28% | . | 1% | -2% | 5%
Cc1ccc(CCNC(=O)c2ccc(CS(=O)(=O)c3ccc(Br)cc3)o2)cc1 | 6% | . | -1% | 0% | . | .
CN1CCN(c2nc(-c3cccs3)cs2)CC1 | 0% | 1% | . | -1% | 6% | 56µM*
O=C(/C=C/c1ccc(N2CCCCC2)c([N+](=O)[O-])c1)c1ccc(O)cc1 | -3% | 11µM* | . | 1% | ? | -2%
COc1ccc(-c2nc3ccccc3s2)cc1NC(=O)COc1cccc(C)c1 | 4% | . | 4% | 0% | . | .
Cc1ccc(C)c(NC(=S)N2CCN(c3cccc(C(F)(F)F)c3)CC2)c1 | 3% | 4.5µM* | 0% | 0% | 11µM* | 22%
COc1cccc(S(=O)(=O)Nc2ccc3c(c2)OCCO3)c1 | -1% | ? | 14µM* | . | -3% | 15%
Cn1c(-c2cccc3ccccc23)n[nH]c1=S | 1% | 10µM* | -1% | -1% | ? | -4%
Cc1n[nH]c(=O)[nH]c1=O | . | 4%[16.9 µM] | . | -1%[16.9 µM] | 4%[17 µM] | 5%
N#Cc1c(-c2ccc(F)cc2)cc(-c2ccccc2)nc1SCC(=O)NCC(=O)O | 5% | 18% | -17% | -1% | -7% | 2.2µM*
CCNC(=S)NNC(=O)CSc1nc2ccccc2n1C | -1% | 0.22µM* | -3% | ? | 0.71µM* | -6%
COc1ccc(OC)c(S(=O)(=O)N2CCN(c3ccccc3)CC2)c1 | 1% | 2% | -2% | . | 4% | 11%
CCCOc1cccc(C(=O)Nc2cccnc2)c1 | 0%[38.3 µM] | 45% | -3% | -1% | 16% | 26%
Cc1ccc(N2CC(NC(=O)CCc3ccccc3)CC2=O)cc1 (stereo unspecified) | 0% | . | 0% | 2% | . | .
Cc1oc(-c2cccc(NC(=O)C3CCCN(C)C3)c2)nc1CNC(=O)c1coc2c1C(=O)CCC2 (stereo unspecified) | 1% | . | . | . | . | .
CCC(Sc1nc2c(sc3ccccc32)c(=O)n1CCCC(=O)NC1CCCC1)C(=O)Nc1cccc(OC)c1 (stereo unspecified) | 0% | . | -5% | 6% | . | .
COc1ccc(C(=O)N2CCCC(c3nc(SCc4ccccn4)ncc3C)C2)cc1F (stereo unspecified) | 0% | . | . | . | . | .
CC1CCCN(c2c([N+](=O)[O-])cc(C(=O)O)cc2[N+](=O)[O-])C1 (stereo unspecified) | 0% | 9% | 2% | 0% | 1% | -16%
CCOC(=O)C1=C(C)N(CCCC(=O)O)C(=O)NC1c1ccc(Cl)cc1Cl (stereo unspecified) | 0% | -8% | 2% | . | 5% | -7%
COc1ccc(NC(=S)NN(C)C(=S)Nc2ccc(OC)cc2)cc1 | 11% | 7.9µM* | -5% | -10% | ? | -1%
CC(=C/c1ccccc1)/C=N/n1c(-c2ccco2)n[nH]c1=S | . | 17% | -1% | 1% | -1% | ?
Cc1nn(-c2ccccc2)c(N2CCCC2)c1/C=N/NC(=O)c1ccccc1O | 2% | 10µM* | -6% | -2% | 10µM* | 10%
COc1ccc(C2NC(=S)NC(C)=C2C(=O)c2ccccc2)cc1OC (stereo unspecified) | 12% | -33% | -2% | 1% | 5% | 3%
CC1=C(C(=O)OC2CCCCCC2)C(c2cccc(Cl)c2)CC(=O)N1 (stereo unspecified) | 3% | . | -5% | 1% | . | .
O=C(COc1ccc(S(=O)(=O)NC2CCCCC2)cc1Cl)NCc1cccnc1 | 0% | 15% | -2% | 5% | -1% | 18µM*
Cc1ccc2c(c1)sc[n+]2Cc1ccccc1 | 9%[38.3 µM] | ? | -5% | 2% | -13% | 25µM*
CCCn1c(CNC(=O)c2ccccc2)nc2ccccc21 | 4%[38.3 µM] | 10µM* | -1% | -1% | -2% | 11%
CCOC(=O)c1cc(CC)sc1NC(=O)c1cc(OCC)c(OCC)c(OCC)c1 | 23%[38.3 µM] | -6% | -20% | 1% | 6% | -16%

Screening results as filed in PubChem.
